“And” between values parts separate entries of the source, which are not always exact repeats. Equal entries are not always repeated. Results filed as inconclusive are left out. Where a structure was tested more than once in an assay, its records may differ in their call. The source made the active and inactive calls. Unless noted, calls come from the whole dose curve; as a rule, active = well fitted curve in the direction sought with a large enough effect; inconclusive = small, poorly fitted or top-dose-only effect, or another doubt; inactive = no such curve, though single readings can be large; an effect the other way counts as inactive or inconclusive.
Tests used:
[1] = target: Cytochrome P450 3A4 (Homo sapiens) (UniProt P08684); experiment: qHTS Assay for Activators of Cytochrome P450 3A4 (AID 885); note: nearly all actives have a fitted effect of over 65% in size
In short: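 20nM CYP3A4 + 25uM Luciferin-PPXE (=KM), 200mM KPO4; cpd 10 min RT; NADPH regen, 60 min RT; stop w/ detection buffer, 20 min; luminescence. Normalized to 57 uM ketoconazole.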

[2] = target: Cytochrome P450 3A4 (Homo sapiens) (UniProt P08684); experiment: qHTS Assay for Inhibitors and Substrates of Cytochrome P450 3A4 (AID 884); note: series mostly up to about 57 µM; % is set by controls: 0 for no effect and ±100 for the full control effect; nearly all actives have a fitted effect of over 50% in size
In short: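 20 nM human CYP3A4 with 25 uM Luciferin-PPXE (at KM) in 200 mM KPO4, preincubated 10 min with compound; NADPH regeneration started a 60 min RT reaction. Luciferin detected by luminescence, normalized to 57 uM ketoconazole as full inhibition.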

[3] = qHTS Assay for Identification of Small Molecule Agonists for Thrombopoietin (TPO) Signaling Pathway (AID 917); note: % is set by controls: 0 for no effect and ±100 for the full control effect
In short: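 We measured Glycoprotein IIb promoter–luciferase output in IL-3-starved Ba/F3 murine cells expressing the human TPO receptor after 24 hrs at 37 C with compounds and 26 pM TPO.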

[4] = target: Muscarinic acetylcholine receptor M1 (Rattus norvegicus) (UniProt P08482); experiment: qHTS Assay for Antagonists of Acetylcholine Muscarinic M1 Receptor: Kinetic Measurement of Intracellular Calcium Response (AID 943); note: nearly all actives have a fitted effect of over 75% in size; note: potency is the fitted concentration of half-maximal effect;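 for activity change, negative = inhibition: Fluo-4 calcium signal as peak divided by basal fluorescence over 4 min; series mostly up to about 35 µM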
In short: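 Rat M1-CHO cells, 2000/well, overnight → Fluo-4 no-wash dye with probenecid, 1 h 37C → compound 10 min, room temp → basal read 6 s → carbachol EC80 (100 nM) → 4 min kinetic read; peak/basal.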

[5] = target: Muscarinic acetylcholine receptor M1 (Rattus norvegicus) (UniProt P08482); experiment: qHTS Assay for Antagonists of Acetylcholine Muscarinic M1 Receptor: Measurement of IP-One Response (AID 944); note: nearly all actives have a fitted effect of over 75% in size; note: potency is the fitted concentration of half-maximal effect
In short: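 M1-CHO (rat), 2000 cells/well, overnight recovery; cpd 10 min; carbachol EC80 (200 nM), 30 min, HEPES buffer + 50 mM LiCl pH 7.4; IP-One HTRF, Ex 337, Em 620/665 nm.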

[6] = target: Pyruvate kinase (Leishmania mexicana) (UniProt Q27686); experiment: qHTS Validation Assay for Inhibitors of Leishmania Mexicana Pyruvate Kinase (AID 945);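 note: 0% = DMSO only neutral control wells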
In short: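 An endpoint luciferase assay: 0.2 nM LmPYK E451W turns over 0.5 mM PEP with 0.1 mM ADP for 1 h at room temperature, pH 7.2, before PKLight addition. Values are normalized to DMSO-only wells.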

[7] = target: Pyruvate kinase PKM (Homo sapiens) (UniProt P14618); experiment: qHTS Assay for Activators of Human Muscle Pyruvate Kinase (AID 954; active = well fitted curve in the direction sought with a large enough effect, not every such curve was filed as active;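 note: 0% = uninhibited enzyme and -100% = no enzyme or full thiadiazolimine inhibition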)
In short: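 Luminescence from a luciferase ATP-detection/stop reagent reported PKM2 activity. Reactions contained 0.1 nM purified human enzyme, 0.5 mM PEP, 0.1 mM ADP and 7 mM MgCl2 at pH 7.2, run 1 h at RT.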

[8] = Confirmation and Secondary Assay for Modulators of Hemoglobin Beta Chain Splicing at IVS2 654 locus (AID 910);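 note: HeLa cells stably carrying EGFP split by mutant beta-globin IVS2-654 intron; per-well total GFP intensity by laser scanning cytometry after 2-day treatment; % of control where 0% means no effect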
In short: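 Readout: per-well total peak green fluorescence (488 nm ex, 500–520 nm em) from objects 5–250 µm, reflecting correct splicing of an EGFP-654 reporter. Compounds were applied for 2 days at 37 °C to overnight-plated HeLa EGFP-654 cells; controls were DMSO and 500 nM IVS2-654 PNA.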

[9] = Confirmation and Secondary Assay for Modulators of Hemoglobin Beta Chain Splicing at IVS2 705 locus (AID 930);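 note: GFP fluorescence per well restored by corrected splicing of the IVS2-705 intron in EGFP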; note: potency is the fitted concentration of half-maximal effect;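 for activation: HeLa cells stably expressing the EGFP-705 splicing reporter; series mostly up to about 46 µM; % of control where 0% means no effect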
In short: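 Per-well GFP, captured at 1 x 8 µm resolution with 488 nm excitation, served as the read-out for HeLa EGFP-705 cells incubated 2 days with test compound versus DMSO.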

[10] = target: Cytochrome P450 2D6 (Homo sapiens) (UniProt P10635); experiment: qHTS Assay for Inhibitors and Substrates of Cytochrome P450 2D6 (AID 891); note: nearly all actives have a fitted effect of over 60% in size; note: potency is the fitted concentration of half-maximal effect;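 for activity change, negative = inhibition: luciferin methyl ether substrate demethylated by CYP2D6 with NADPH regeneration; % is set by controls: 0 for no effect and ±100 for the full control effect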
In short: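 Human CYP2D6 (5 nM) with 30 uM Luciferin-ME EGE (at Km) in 100 mM KPO4, compound preincubated 10 min, then NADPH regeneration system for 60 min at room temperature. Luciferin read by luminescence; normalized to 1.43 uM quinidine.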

[11] = target: Cytochrome P450 2C19 (Homo sapiens) (UniProt P33261); experiment: qHTS Assay for Inhibitors and Substrates of Cytochrome P450 2C19 (AID 899); note: % is set by controls: 0 for no effect and ±100 for the full control effect; nearly all actives have a fitted effect of over 60% in size
In short: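 Luminescence readout of luciferin formed from 10uM Luciferin-H EGE (KM level) by 5 nM CYP2C19 in 50mM KPO4. 60 min NADPH-driven reaction at 37C after 10 min compound preincubation; data scaled to 57uM ketoconazole inhibition.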

[12] = MultiTox-Fluor Cytotoxicity Assay - LYMP1-001 - Dead Cells (AID 946);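 note: cells exposed to compound for 16 h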; note: potency is the fitted concentration of half-maximal effect
In short: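 AC50 from Hill fit of concentration-response; data normalized to DMSO (basal) and 15 uM tetraoctylammonium bromide (100%). LYMP1-001 lymphoblastoid cells, 2500/well, 16 hr compound at 37 C; dead-cell protease fluorescence, Ex/Em 485/520.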

[13] = MultiTox-Fluor Cytotoxicity Assay - LYMP1-001 - Live Cells (AID 947);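 note: 0% = DMSO only and full inhibition = tetraoctylammonium bromide control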
[14] = MultiTox-Fluor Cytotoxicity Assay - LYMP1-002 - Live Cells (AID 955);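 note: cells exposed to compound for 16 hours; % is set by controls: 0 for no effect and ±100 for the full control effect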
In short: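 Read-out is live-cell protease activity (cell-permeant GF-AFC substrate, fluorescence Ex/Em=405/510), where a decrease indicates acute toxicity. Human lymphoblastoid cells were treated 16 hours at 37 C in a concentration series, and AC50 values came from standard Hill modelling.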

[15] = MultiTox-Fluor Cytotoxicity Assay - LYMP1-003 - Dead Cells (AID 961);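 note: cells exposed to compound for 16 h at 37 °C; nearly all actives have a fitted effect of over 70% in size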; note: potency is the fitted concentration of half-maximal effect
In short: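 Human lymphoblastoid LYMP1-003 cells (2500/well) were treated with compounds for 16 hr at 37 C in complete medium. Dead-cell protease release was read by bis-AAF-R110 fluorescence (Ex/Em 485/520). AC50 came from Hill fits, normalized to DMSO and 15 uM tetraoctylammonium bromide.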

[16] = Cell Viability - LYMP2-001 (AID 921);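 note: series mostly up to about 92 µM; cells exposed to compound for 24 h at 37 °C; 0% = DMSO only and full inhibition = tetraoctylammonium bromide control wells; nearly all actives have a fitted effect of over 70% in size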
In short: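 qHTS, 1536-well; lymphoblastoid cells, 24 hr compound, 37 C; ATP by CellTiter-Glo, 30 min RT; luminescence; Hill-fit AC50.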

[17] = MultiTox-Fluor Cytotoxicity Assay - LYMP1-002 - Dead Cells (AID 960);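 note: cells exposed to compound for 16 h at 37 °C; nearly all actives have a fitted effect of over 60% in size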
In short: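 LYMP1-002 cells 2500/well; 5 hr 37 C pre-incubation; compound 16 hr 37 C; MultiTox-Fluor reagent 60 min RT; dead-cell fluor Ex/Em 485/520. Norm. to DMSO (0%) vs 15 uM tetraoctylammonium bromide (100%); Hill AC50.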

[18] = qHTS Assay for Identification of Small Molecule Antagonists for NFkB Signaling Pathway (AID 895; active = well fitted inhibition curve with a large enough effect in the signal ratio, with a control signal flat, not every such curve was filed as active; the % refers to the signal ratio; note: potency is the fitted concentration of half-maximal effect; for activity change, negative = inhibition: % is set by controls: 0 for no effect and ±100 for the full control effect)
In short: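 Beta-lactamase reporter read-out (460 and 530 nm emission ratio, 405 nm excitation, 2 hrs substrate loading RT) after 5 hr stimulation with 10 pM TNF alpha in compound-treated NFkB-bla ME-180 cells in low-serum medium.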

[19] = qHTS Assay for Identification of Small Molecule Antagonists for Thrombopoietin (TPO) Signaling Pathway (AID 918); conditions: TPO-dependent cell signaling reporter, antagonist mode; note: potency is the fitted concentration of half-maximal effect; nearly all actives have a fitted effect of over 60% in size
In short: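 Ba/F3 (murine, hTPO-R, GPIIb-luc reporter); overnight IL-3 withdrawal; cpd + TPO 26 pM final (EC50); 24 h 37 C/5% CO2; Steadylite luminescence after 10 min RT.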

[20] = qHTS Assay for Identification of Small Molecule Agonists for Hypoxia Response Element Signaling Pathway (AID 914; active = well fitted activation curve with a large enough effect in the signal ratio, with a control signal flat, not every such curve was filed as active; the % refers to the signal ratio; note: % of control where 0% means no effect); conditions: ME-180 (cervical carcinoma) HRE-bla reporter, beta-lactamase ratio, CoCl2, 17 h; stronger effect = higher value
In short: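 In Opti-MEM containing 0.5% dialyzed FBS and 10 mM HEPES, ME-180 HRE-bla cells received a compound titration and EC50 CoCl2. They were incubated 17 hours, then CCF4-loaded 2.5 hours at room temperature before ratio reading.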

Chain of Cytochrome P450 2D6 (Homo sapiens) (P10635 whole entry, looked up): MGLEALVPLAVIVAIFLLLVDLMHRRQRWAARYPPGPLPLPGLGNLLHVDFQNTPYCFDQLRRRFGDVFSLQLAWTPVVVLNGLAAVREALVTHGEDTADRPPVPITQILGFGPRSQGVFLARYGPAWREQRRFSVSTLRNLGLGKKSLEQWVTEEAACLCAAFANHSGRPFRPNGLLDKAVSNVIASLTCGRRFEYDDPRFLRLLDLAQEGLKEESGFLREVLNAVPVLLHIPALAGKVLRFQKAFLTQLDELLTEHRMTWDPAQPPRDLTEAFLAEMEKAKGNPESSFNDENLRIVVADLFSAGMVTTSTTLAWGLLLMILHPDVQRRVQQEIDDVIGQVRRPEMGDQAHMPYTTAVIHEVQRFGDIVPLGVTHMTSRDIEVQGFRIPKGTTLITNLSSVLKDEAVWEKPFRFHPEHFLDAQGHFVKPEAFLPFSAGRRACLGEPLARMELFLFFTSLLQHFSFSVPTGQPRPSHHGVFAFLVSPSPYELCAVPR
Chain of Pyruvate kinase PKM (Homo sapiens) (P14618 whole entry, looked up): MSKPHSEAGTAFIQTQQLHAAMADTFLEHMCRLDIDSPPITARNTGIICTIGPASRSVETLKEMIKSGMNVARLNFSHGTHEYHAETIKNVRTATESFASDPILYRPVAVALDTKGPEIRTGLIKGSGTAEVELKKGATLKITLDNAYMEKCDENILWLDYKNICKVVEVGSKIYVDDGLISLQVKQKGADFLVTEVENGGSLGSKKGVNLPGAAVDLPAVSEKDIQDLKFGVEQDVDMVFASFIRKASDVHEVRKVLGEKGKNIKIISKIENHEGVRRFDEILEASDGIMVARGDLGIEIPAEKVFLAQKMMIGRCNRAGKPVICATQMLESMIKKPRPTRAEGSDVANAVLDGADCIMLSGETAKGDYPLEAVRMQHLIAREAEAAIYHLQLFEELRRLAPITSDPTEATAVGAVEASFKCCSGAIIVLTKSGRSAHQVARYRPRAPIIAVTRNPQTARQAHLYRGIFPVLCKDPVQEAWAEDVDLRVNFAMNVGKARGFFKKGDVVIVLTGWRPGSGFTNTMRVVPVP
Chain of Muscarinic acetylcholine receptor M1 (Rattus norvegicus) (P08482 whole entry, looked up): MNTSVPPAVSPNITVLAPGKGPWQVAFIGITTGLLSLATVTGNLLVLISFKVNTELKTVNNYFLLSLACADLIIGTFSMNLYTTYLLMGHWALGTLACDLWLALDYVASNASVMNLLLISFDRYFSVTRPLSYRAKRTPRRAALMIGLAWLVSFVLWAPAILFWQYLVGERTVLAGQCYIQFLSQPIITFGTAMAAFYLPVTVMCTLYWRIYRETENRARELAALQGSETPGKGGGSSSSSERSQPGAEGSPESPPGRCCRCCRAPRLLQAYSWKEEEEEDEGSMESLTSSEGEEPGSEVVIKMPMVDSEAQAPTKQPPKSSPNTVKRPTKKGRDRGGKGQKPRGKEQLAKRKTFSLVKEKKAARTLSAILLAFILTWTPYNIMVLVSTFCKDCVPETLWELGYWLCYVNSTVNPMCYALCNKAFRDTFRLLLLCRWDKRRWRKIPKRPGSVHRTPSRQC
Chain of Cytochrome P450 2C19 (Homo sapiens) (P33261 whole entry, looked up): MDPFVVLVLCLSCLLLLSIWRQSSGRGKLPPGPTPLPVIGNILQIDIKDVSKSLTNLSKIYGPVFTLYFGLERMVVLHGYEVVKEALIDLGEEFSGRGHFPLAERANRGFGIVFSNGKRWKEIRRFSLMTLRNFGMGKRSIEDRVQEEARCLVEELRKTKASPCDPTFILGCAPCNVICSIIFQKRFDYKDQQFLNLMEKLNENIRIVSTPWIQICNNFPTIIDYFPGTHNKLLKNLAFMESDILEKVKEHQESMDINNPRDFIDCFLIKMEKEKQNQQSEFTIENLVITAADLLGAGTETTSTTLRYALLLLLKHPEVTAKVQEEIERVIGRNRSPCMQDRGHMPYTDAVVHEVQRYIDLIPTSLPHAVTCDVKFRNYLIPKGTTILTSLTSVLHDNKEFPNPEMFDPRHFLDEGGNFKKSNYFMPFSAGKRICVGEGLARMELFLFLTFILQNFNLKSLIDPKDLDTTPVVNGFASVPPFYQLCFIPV
Chain of Pyruvate kinase (Leishmania mexicana) (Q27686 2-499 E452W): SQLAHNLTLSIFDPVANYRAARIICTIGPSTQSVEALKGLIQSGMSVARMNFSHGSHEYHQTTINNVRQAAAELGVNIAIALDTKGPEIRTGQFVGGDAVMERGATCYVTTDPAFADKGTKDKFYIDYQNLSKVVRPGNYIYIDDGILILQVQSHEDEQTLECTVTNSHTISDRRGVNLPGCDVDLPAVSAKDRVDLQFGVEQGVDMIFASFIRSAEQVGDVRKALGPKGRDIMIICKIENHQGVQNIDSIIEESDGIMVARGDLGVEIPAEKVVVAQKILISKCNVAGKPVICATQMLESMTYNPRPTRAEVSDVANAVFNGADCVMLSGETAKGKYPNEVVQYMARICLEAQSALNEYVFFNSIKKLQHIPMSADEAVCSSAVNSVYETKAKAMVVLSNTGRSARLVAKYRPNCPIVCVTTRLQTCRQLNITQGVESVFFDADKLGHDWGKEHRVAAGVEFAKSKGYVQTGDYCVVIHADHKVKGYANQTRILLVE
Chain of Cytochrome P450 3A4 (Homo sapiens) (P08684 whole entry, looked up): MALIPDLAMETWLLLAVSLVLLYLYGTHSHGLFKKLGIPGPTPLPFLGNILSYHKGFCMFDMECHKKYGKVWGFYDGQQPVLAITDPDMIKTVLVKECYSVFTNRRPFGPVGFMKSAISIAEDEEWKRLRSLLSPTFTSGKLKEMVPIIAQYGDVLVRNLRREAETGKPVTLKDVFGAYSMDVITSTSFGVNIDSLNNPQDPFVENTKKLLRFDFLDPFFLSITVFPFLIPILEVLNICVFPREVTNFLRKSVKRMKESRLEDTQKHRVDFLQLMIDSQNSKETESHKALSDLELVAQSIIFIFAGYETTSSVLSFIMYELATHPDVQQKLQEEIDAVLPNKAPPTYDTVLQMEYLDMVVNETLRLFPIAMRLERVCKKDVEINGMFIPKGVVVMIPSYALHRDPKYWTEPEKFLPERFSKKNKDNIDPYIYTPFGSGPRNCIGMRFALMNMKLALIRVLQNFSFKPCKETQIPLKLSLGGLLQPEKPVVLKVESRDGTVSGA

COc1ccc2c(c1)C(=O)N(CCc1ccc(S(=O)(=O)NC(=O)NC3CCCCC3)cc1)C(=O)C2(C)C
inactive: outcome [1]

C#CCN(C)Cc1ccccc1
inactive: Potency [2] | outcome [3] | Potency [4] | Potency [5] | outcome [6] | outcome [7]

Cc1cc(N)c2ccccc2[n+]1CCCCCCCCCC[n+]1c(C)cc(N)c2ccccc21
active: Potency [4] 1.78 µM | Potency [5] 2.24 µM
inactive: outcome [1] | outcome [8] | Potency [9] | outcome [6] | outcome [7]

Cc1cccc(Nc2cc(Cl)nc(SCC(=O)O)n2)c1C
inactive: activity change, negative = inhibition [10] 13.3% [at 11.4 µM] | activity, negative = inhibition [11] 16.3% [at 11.4 µM] | outcome [8] | Potency [9]
active: Potency [10] 3.16 µM

Nc1ccc(S(=O)(=O)Nc2nccs2)cc1
inactive: Potency [2] | outcome [8] | Potency [9] | Potency [12] | Potency [13] | outcome [14] | Potency [15]

NCCNCCNCCNCCN
inactive: Potency [2] | outcome [16] | Potency [12] | Potency [13] | outcome [14] | outcome [17] | Potency [15]

COc1ccccc1O
inactive: Potency [2] | outcome [16] | Potency [12] | Potency [13] | outcome [14] | outcome [17] | Potency [15]

CC(CN(C)C)CN1c2ccccc2CCc2ccccc21 (stereo not drawn)
inactive: outcome [1] | outcome [8] | Potency [9]

CCCCN(CCCC)CCCOC(=O)c1ccc(N)cc1
inactive: outcome [1] | outcome [8] | Potency [9]
active: Potency [10] 0.0063 µM

CC(CN1c2ccccc2Sc2ccccc21)N(C)C (stereo not drawn)
inactive: Potency [2] | outcome [8] | Potency [9]

Nc1cc(=O)[nH]c(N)n1
inactive: Potency [10] | Potency [11] | outcome [3] | Potency [4] | Potency [5] | outcome [6] | outcome [7]

CNCCCC1c2ccccc2C=Cc2ccccc21
active: Potency [10] 3.98 µM | Potency [18] 8.91 µM | Potency [19] 10 µM | Potency [5] 0.398 µM
inactive: outcome [1] | outcome [6] | outcome [7]

[Cl][In]([Cl])[Cl]
inactive: Potency [2] | outcome [16] | Potency [12] | Potency [13] | outcome [14] | outcome [17] | Potency [15]

O=C1O[C@H]([C@@H](O)CO)C(O)=C1O
inactive: Potency [2] | outcome [16] | Potency [12] | Potency [13] | outcome [14] | outcome [17] | Potency [15]

NCC(=O)CCC(=O)O
inactive: Potency [2] | outcome [8] | Potency [9]

CCCCCCCCCCCCOS(=O)(=O)O
inactive: Potency [2] | outcome [16] | Potency [12] | Potency [13] | outcome [14] | outcome [17] | Potency [15]

CCCCN1CCCC[C@H]1C(=O)Nc1c(C)cccc1C
active: Potency [10] 0.501 µM
inactive: outcome [1]

Nc1ccc(S(=O)(=O)Nc2ccc(Cl)nn2)cc1
inactive: Potency [2] | outcome [8] | Potency [9]

CC(C)C(=O)c1c(C(C)C)nn2ccccc12
inactive: Potency [11] | outcome [3] | Potency [4] | Potency [5] | outcome [6] | outcome [7]
inactive and 39.8 nM (active): Potency [10]

CC1(C)[C@@H]2CC[C@@]1(C)C(=O)C2
inactive: Potency [2] | outcome [16] | Potency [12] | Potency [13] | outcome [14] | Potency [15]

CCN(CC)C(C)CN1c2ccccc2Sc2ccccc21 (stereo not drawn)
inactive: outcome [1] | outcome [8] | Potency [9]

CC(=O)OCC(=O)[C@@]1(O)CC[C@H]2[C@@H]3CCC4=CC(=O)CC[C@]4(C)[C@H]3C(=O)C[C@@]21C
inactive: Potency [2] | outcome [3] | outcome [6] | outcome [7]

Cc1cc2nc3c(=O)[nH]c(=O)nc-3n(C[C@H](O)[C@H](O)[C@H](O)CO)c2cc1C
inactive: outcome [1] | outcome [16] | Potency [13] | outcome [17]
active: Potency [12] 39.8 µM | Potency [15] 39.8 µM

CC1=C(/C=C/C(C)=C/C=C/C(C)=C/C(=O)O)C(C)(C)CCC1
inactive: outcome [1]

CCN(CC)CCOC(=O)C1(C2CCCCC2)CCCCC1
inactive: outcome [1] | outcome [8] | Potency [9] | outcome [6] | outcome [7]

CCN(CC)CCCC(C)Nc1c2ccc(Cl)cc2nc2ccc(OC)cc12 (stereo not drawn)
active: Potency [9] 7.94 µM
inactive: outcome [1]

NC(N)=NCCC[C@H](N)C(=O)O
inactive: Potency [10]

N=c1c[n+](N2CCOCC2)[n-]o1
inactive: Potency [18]

CCC(=O)c1ccc(O)cc1
inactive: activation [20] 5.29%

Cc1ncc([N+](=O)[O-])n1CC(O)CCl (stereo not drawn)
inactive: activation [20] 4.13%

C[C@]12C[C@H](O)[C@H]3[C@@H](CCC4=CC(=O)CC[C@@]43C)[C@@H]1CC[C@@H]2C(=O)CO
inactive: Potency [4]

CCCn1cnc2c1c(=O)n(CCCCC(C)=O)c(=O)n2C
inactive: Potency [4]
